Experimental data from PubChem BioAssay.
Several values for one entry are separate records, joined by “and”; a condition that tells them apart may be missing. Equal entries are not always repeated.

Test: sensitizers of A549 cells to miR-34 induction, primary screen, imaging, A549 dox-inducible miR-34, nuclei and caspase counts (AID 1347080); further: test concentration not given here
Conditions: A549 miR-34 inducible, Hoechst nuclei count, 48 h; measured here: total cells with miR-34 induction; stronger effect = lower value

Going from `OB(O)c1cc2ccccc2s1` to `Cn1c(=O)ccc2ccccc21`, the cell count rises from 7300 to 8490.

Compared with `O=C(O)c1sccc1S(=O)(=O)Nc1ccc(Cl)cc1`, `O=C(O)c1ccc(-c2ccccc2[N+](=O)[O-])o1` is lower in cell count: 8810 for the first, 8650 for the second.

Going from `COc1ccc2c(c1)CCN(C(=O)Nc1n[nH]c(-c3ccco3)n1)C2` to `CN(Cc1cnc2ccccc2n1)C(=O)Nc1n[nH]c(-c2ccco2)n1`, the cell count rises from 7950 to 8010.

First: Cc1ccc(NC(=O)NCCSCc2ccc(CN(C)C)o2)cc1Cl
Second: Cc1cnc(CN(C)C(=O)c2n[nH]c3ccccc23)[nH]1
The cell count of the first is lower: 6630 for the first, 8830 for the second.

First: CSCCC(NC(C)=O)C(=O)O (stereo not given)
Second: O=C(O)CCC(=O)Nc1ccc(Br)cn1
The cell count of the first is lower: 8190 for the first, 8810 for the second.

Compared with `Cc1ccc(NC(=O)c2ccc3nccnc3c2)cn1`, `O=C(Nc1c[nH]c2ccccc12)c1cccnc1` is lower in cell count: 8560 for the first, 8140 for the second.

Compared with `COc1cccc(Cc2noc(-c3nccc4ccccc34)n2)c1`, `c1cc(-c2nc(Cc3ccsc3)no2)c2nccnc2c1` is higher in cell count: 8090 for the first, 8210 for the second.

Compared with `Cc1csc(CNc2nccc(-c3cn(C)nc3C)n2)n1`, `Cc1nn(C)c(C)c1-c1ccnc(NCCOCCO)n1` is lower in cell count: 8410 for the first, 8320 for the second.

Compared with `O=C(NCCc1ccco1)c1cc(C2CC2)[nH]n1`, `O=C(Nc1nncs1)NC1Cc2ccccc2C1` is lower in cell count: 9380 for the first, 8130 for the second.

Going from `Cc1cc(-c2cnn(CC(=O)Nc3ccnn3Cc3ccccc3)c2)nc(N)n1` to `COc1ncccc1-c1cnn(CC(=O)Nc2cc(-c3ccccn3)nn2C)c1`, the cell count rises from 8320 to 9520.

Going from `O=C(Nc1n[nH]c(Cc2ccccc2)n1)N1CCN(c2ncccn2)CC1` to `Nc1ncccc1OCc1ccccc1`, the cell count falls from 8590 to 7870.

First: Cc1cc(C)n(CCCNc2ncc(C)c(-c3cnn(C)c3)n2)n1
Second: COc1cccc(-n2cc(-c3ccnc(NCCc4cnc[nH]4)n3)cn2)c1
The cell count of the first is higher: 8360 for the first, 7850 for the second.

First: COc1ccccc1-c1ccc(C(=O)O)o1
Second: COc1ccccc1-c1cnn(CC(=O)Nc2cc(C)nn2C)c1
The cell count of the first is higher: 8930 for the first, 7820 for the second.

Compared with `COc1ccc(C(=O)N2CCN(C(=O)c3ccc4sc(N)nc4c3)CC2)cc1`, `CC(=O)N1CCCC(Cn2cnc3scc(-c4cc(C)ccc4C)c3c2=O)C1` (stereo not given) is lower in cell count: 9050 for the first, 8240 for the second.

First: Cc1nc(C(=O)O)nn1-c1cc(Cl)cc(Cl)c1
Second: CSc1n[nH]c(-c2ccc(Cl)cc2)n1
The cell count of the first is lower: 8310 for the first, 8540 for the second.

Going from `O=S(=O)(O)CCN1CCOCC1` to `O=c1cc(-c2ccncc2)nc(-c2cccc(CN3CCCC(CO)C3)c2)[nH]1` (stereo not given), the cell count falls from 8760 to 8470.

Going from `Cc1cc(NC(=O)Cn2ccc(-c3ncnn3C)n2)n(C2CCCCC2)n1` to `Cn1nc(C(C)(C)C)cc1NC(=O)Cn1cc(-c2ccccc2N)cn1`, the cell count falls from 9860 to 8250.

Going from `COc1cccc2c(=O)n(Cc3ccc4nonc4c3)cnc12` to `Cn1nc(-c2cccnc2)c2[nH]c(-c3ccc4c(c3)OCCO4)nc21`, the cell count falls from 8180 to 5270.

In the case of `Cc1cc(CN(C)C(=O)c2cc(-c3cnn(C(C)C)c3)nc3cc(F)ccc23)on1`, the cell count was 8520.

With `CC1(C)OC2CO[C@@]3(COS(N)(=O)=O)OC(C)(C)OC3C2O1` (stereo not given in full) the cell count was 9570 and 9420.
For `COc1ccc(CC(C)NCC(O)c2ccc(O)c(NC=O)c2)cc1` (stereo not given), the cell count was 10500 and 8090.
For `OCC1OC(Oc2cc(O)cc(C=Cc3ccc(O)cc3)c2)C(O)C(O)C1O` (stereo not given), the cell count was 9700 and 8270.

Same assay, conditions: A549 miR-34 inducible, Hoechst nuclei count, 48 h; measured here: total cells without miR-34 induction

First: OB(O)c1cc2ccccc2s1
Second: Cn1c(=O)ccc2ccccc21
The cell count of the first is lower: 8450 for the first, 9520 for the second.

Going from `O=C(O)c1sccc1S(=O)(=O)Nc1ccc(Cl)cc1` to `O=C(O)c1ccc(-c2ccccc2[N+](=O)[O-])o1`, the cell count falls from 9930 to 9710.

Compared with `COc1ccc2c(c1)CCN(C(=O)Nc1n[nH]c(-c3ccco3)n1)C2`, `CN(Cc1cnc2ccccc2n1)C(=O)Nc1n[nH]c(-c2ccco2)n1` is lower in cell count: 9130 for the first, 9030 for the second.

Going from `Cc1ccc(NC(=O)NCCSCc2ccc(CN(C)C)o2)cc1Cl` to `Cc1cnc(CN(C)C(=O)c2n[nH]c3ccccc23)[nH]1`, the cell count rises from 7520 to 9910.

First: CSCCC(NC(C)=O)C(=O)O (stereo not given)
Second: O=C(O)CCC(=O)Nc1ccc(Br)cn1
The cell count of the first is lower: 9520 for the first, 10300 for the second.

Compared with `Cc1ccc(NC(=O)c2ccc3nccnc3c2)cn1`, `O=C(Nc1c[nH]c2ccccc12)c1cccnc1` is lower in cell count: 10000 for the first, 9200 for the second.

Going from `COc1cccc(Cc2noc(-c3nccc4ccccc34)n2)c1` to `c1cc(-c2nc(Cc3ccsc3)no2)c2nccnc2c1`, the cell count rises from 8670 to 9220.

Going from `Cc1csc(CNc2nccc(-c3cn(C)nc3C)n2)n1` to `Cc1nn(C)c(C)c1-c1ccnc(NCCOCCO)n1`, the cell count falls from 9480 to 9200.

Going from `O=C(NCCc1ccco1)c1cc(C2CC2)[nH]n1` to `O=C(Nc1nncs1)NC1Cc2ccccc2C1`, the cell count falls from 10200 to 9340.

Going from `Cc1cc(-c2cnn(CC(=O)Nc3ccnn3Cc3ccccc3)c2)nc(N)n1` to `COc1ncccc1-c1cnn(CC(=O)Nc2cc(-c3ccccn3)nn2C)c1`, the cell count rises from 8980 to 9900.

Going from `O=C(Nc1n[nH]c(Cc2ccccc2)n1)N1CCN(c2ncccn2)CC1` to `Nc1ncccc1OCc1ccccc1`, the cell count rises from 9760 to 10300.

First: Cc1cc(C)n(CCCNc2ncc(C)c(-c3cnn(C)c3)n2)n1
Second: COc1cccc(-n2cc(-c3ccnc(NCCc4cnc[nH]4)n3)cn2)c1
The cell count of the first is higher: 9370 for the first, 8810 for the second.

Going from `COc1ccccc1-c1ccc(C(=O)O)o1` to `COc1ccccc1-c1cnn(CC(=O)Nc2cc(C)nn2C)c1`, the cell count falls from 10000 to 9090.

First: COc1ccc(C(=O)N2CCN(C(=O)c3ccc4sc(N)nc4c3)CC2)cc1
Second: CC(=O)N1CCCC(Cn2cnc3scc(-c4cc(C)ccc4C)c3c2=O)C1 (stereo not given)
The cell count of the first is higher: 9880 for the first, 8990 for the second.

First: Cc1nc(C(=O)O)nn1-c1cc(Cl)cc(Cl)c1
Second: CSc1n[nH]c(-c2ccc(Cl)cc2)n1
The cell count of the first is lower: 8930 for the first, 9100 for the second.

First: O=S(=O)(O)CCN1CCOCC1
Second: O=c1cc(-c2ccncc2)nc(-c2cccc(CN3CCCC(CO)C3)c2)[nH]1 (stereo not given)
The cell count of the first is higher: 9670 for the first, 9070 for the second.

First: Cc1cc(NC(=O)Cn2ccc(-c3ncnn3C)n2)n(C2CCCCC2)n1
Second: Cn1nc(C(C)(C)C)cc1NC(=O)Cn1cc(-c2ccccc2N)cn1
The cell count of the first is higher: 10400 for the first, 9040 for the second.

Going from `COc1cccc2c(=O)n(Cc3ccc4nonc4c3)cnc12` to `Cn1nc(-c2cccnc2)c2[nH]c(-c3ccc4c(c3)OCCO4)nc21`, the cell count falls from 8980 to 6130.

For `Cc1cc(CN(C)C(=O)c2cc(-c3cnn(C(C)C)c3)nc3cc(F)ccc23)on1`, the cell count was 9660.

For `CC1(C)OC2CO[C@@]3(COS(N)(=O)=O)OC(C)(C)OC3C2O1` (stereo not given in full), the cell count was 10100 and 9650.
In the case of `COc1ccc(CC(C)NCC(O)c2ccc(O)c(NC=O)c2)cc1` (stereo not given), the cell count was 11200 and 8180.
With `OCC1OC(Oc2cc(O)cc(C=Cc3ccc(O)cc3)c2)C(O)C(O)C1O` (stereo not given) the cell count was 10000 and 8720.
